# PubChem BioAssay (NCI)
# Values joined by “and” are separate entries in the source; they are usually repeats but may differ in a detail not shown here. Identical values can stand only once. Compounds without any hit were thinned out: in the full panel of roughly 79,000, 15% have a hit. A number with no mark means an inactive call. Active and inactive are the calls of the source. No stated cut-off is given here; in the data, active means growth inhibition above about 70%; inactive means the rest.
# Assay: NCI Yeast Anticancer Drug Screen. Data for the mec2-1 strain (AID 157)
# Details: S. cerevisiae mec2-1 strain, at 5.0 µM (retest, dose inferred, filed as 0.5), hits give high values
# Experimental: Growth inhibition of yeast strains with defined genetic alterations is measured as a screen for potential anti-cancer activity. Selected strains with alterations in DNA damage repair or cell cycle control were exposed to compounds and growth inhibition was measured relative to vehicle treated controls. The strain used in this assay is mec2-1
row,Structure (SMILES),growth inhibition
1,CN(Cc1ccccc1)CC(O)c1cccc(I)c1 (configuration not stated),-3%
2,COc1ccc(C[C@H]2NC[C@H](O)[C@H]2OC(C)=O)cc1,29%
3,NNc1ccccc1,1%
4,CC1=C2C(=CC(C)(C)[C@@H]2O)C(=O)[C@](C)(O)C12CC2,12%
5,ClCCN(CCCl)c1ccc(C2N(Cc3ccc(Cl)cc3)CCN2Cc2ccc(Cl)cc2)cc1,44%
6,CCOC(=O)C1=C(C)/C(=C/c2[n-]c(C)c(C(=O)OCC)c2C)N=C1C.CCOC(=O)C1=C(C)/C(=C/c2[n-]c(C)c(C(=O)OCC)c2C)N=C1C.[Zn+2],2%
7,CCCC(=O)O.CCCC(=O)O.CCCC(=O)O.CCCC(=O)O.[Rh].[Rh],34%
8,c1ccc(C[As](c2ccccc2)c2ccccc2)cc1,99% (active)
9,CC(C)c1ccc(C(C)C)c(C(=O)CN2CCOCC2)c1,8%
10,O=C1C(C(Nc2ccccc2)c2ccccc2)=C([O-])c2ccccc21.O=C1C(C(Nc2ccccc2)c2ccccc2)=C([O-])c2ccccc21.[Co+2] (configuration not stated),42%

# Same assay, conditions: S. cerevisiae mec2-1 strain, at 50.0 µM (retest, dose inferred, filed as 5.0), hits give high values
row,Structure (SMILES),growth inhibition
1,CN(Cc1ccccc1)CC(O)c1cccc(I)c1 (configuration not stated),9%
2,COc1ccc(C[C@H]2NC[C@H](O)[C@H]2OC(C)=O)cc1,99% (active)
3,NNc1ccccc1,95% (active)
4,CC1=C2C(=CC(C)(C)[C@@H]2O)C(=O)[C@](C)(O)C12CC2,96% (active)
5,ClCCN(CCCl)c1ccc(C2N(Cc3ccc(Cl)cc3)CCN2Cc2ccc(Cl)cc2)cc1,85% (active)
6,CCOC(=O)C1=C(C)/C(=C/c2[n-]c(C)c(C(=O)OCC)c2C)N=C1C.CCOC(=O)C1=C(C)/C(=C/c2[n-]c(C)c(C(=O)OCC)c2C)N=C1C.[Zn+2],47%
7,CCCC(=O)O.CCCC(=O)O.CCCC(=O)O.CCCC(=O)O.[Rh].[Rh],61%
8,c1ccc(C[As](c2ccccc2)c2ccccc2)cc1,15%
9,CC(C)c1ccc(C(C)C)c(C(=O)CN2CCOCC2)c1,34%
10,O=C1C(C(Nc2ccccc2)c2ccccc2)=C([O-])c2ccccc21.O=C1C(C(Nc2ccccc2)c2ccccc2)=C([O-])c2ccccc21.[Co+2] (configuration not stated),62%

# Same assay, conditions: S. cerevisiae mec2-1 strain, at 50.0 µM, hits give high values
row,Structure (SMILES),growth inhibition
1,CN(Cc1ccccc1)CC(O)c1cccc(I)c1 (configuration not stated),11.3%
2,NC(Cc1ccccc1)c1nccs1 (configuration not stated),-26.6%
3,COc1ccc(C[C@H]2NC[C@H](O)[C@H]2OC(C)=O)cc1,93.8% (active)
4,C[C@]12CC[C@H]3[C@@H](CCC4=CC(=O)CC[C@@]43C)[C@@H]1CC[C@@H]2OC(=O)c1cccc2c(=O)c3ccccc3[nH]c12,73% (active)
5,O=C(NCCNC(=O)Nc1ccccc1S(=O)(=O)F)Nc1ccccc1S(=O)(=O)F,-35.2%
6,NNc1ccccc1,97.3% (active)
7,COc1ccc(P2(=S)OC(C)(C)C(C)(C)O2)cc1,-16.2%
8,C[N+](C)(C)NP(=O)(N[N+](C)(C)C)c1ccccc1,-8.15%
9,CC1=C2C(=CC(C)(C)[C@@H]2O)C(=O)[C@](C)(O)C12CC2,89.8% (active)
10,COc1cc(CC[N+](C)(C)C)cc(OC)c1OC,6.1%
11,CN(C/C=C/CN(C)N=O)N=O,2.05%
12,ClCCN(CCCl)c1ccc(C2N(Cc3ccc(Cl)cc3)CCN2Cc2ccc(Cl)cc2)cc1,60.5%
13,CN(C)c1ccc(SC(Cl)(Cl)Cl)cc1,-14.2%
14,O=C(O)C(F)(F)C(F)(Cl)C(F)(F)C(F)(Cl)C(F)(F)C(F)(Cl)C(F)(F)Cl (configuration not stated) (tested in a mixture with another compound),28.8% and 18.4%
15,CCOC(=O)C1=C(C)/C(=C/c2[n-]c(C)c(C(=O)OCC)c2C)N=C1C.CCOC(=O)C1=C(C)/C(=C/c2[n-]c(C)c(C(=O)OCC)c2C)N=C1C.[Zn+2],99.3% (active)
16,COC(=O)C[CH2][Sn]([CH2]CC(=O)OC)([c]1ccccc1)[c]1ccccc1,30.7%
17,CCOP(=O)(CC(=O)c1ccccc1)OCC,1.25%
18,CCCC(=O)O.CCCC(=O)O.CCCC(=O)O.CCCC(=O)O.[Rh].[Rh],48.5%
19,c1ccc(C[As](c2ccccc2)c2ccccc2)cc1,99.5% (active)
20,CC(C)c1ccc(C(C)C)c(C(=O)CN2CCOCC2)c1,34.8%
21,O=C(O)C(=O)C(Cl)Br (configuration not stated),-8.75%
22,O=C1C(C(Nc2ccccc2)c2ccccc2)=C([O-])c2ccccc21.O=C1C(C(Nc2ccccc2)c2ccccc2)=C([O-])c2ccccc21.[Co+2] (configuration not stated),55.6%
